# Measurements published in PubChem BioAssay AID1159580 (chemical genetic matrix, 2015).
# Several values for one entry are separate records, joined by “and”; a condition that tells them apart may be missing. Equal entries are not always repeated. Out of some 5,500 compounds screened, about 2,000 (36%) were called active. Not shown: some 18% with an inconclusive outcome. This is one part of the list. Unmarked numbers belong to inactive results. Cut-off read from the data, not from the text of the source: active = normalized growth mostly below about 0.91 (no sharp cut-off); inconclusive = no clear call, values can overlap the other calls; inactive = mostly above about 0.92.
# Experiment: chemical genetic growth profiling, strain panel (AID 1159580);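 note: tested at 20 µM; growth read once vehicle control cultures reached saturation at 30 °C; 1 = growth at the plate median or of vehicle wells; lower values mean less growth of the strain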
# Details: growth OD
# [1] = S. cerevisiae deletion strains, locus YDR150W, strain NUM1, stronger effect = lower value
# [2] = S. cerevisiae deletion strains, locus YMR307W, strain GAS1, stronger effect = lower value
# [3] = S. cerevisiae deletion strains, locus YPL055C, strain LGE1, stronger effect = lower value
compound,measurement,setting,value
N.N.O=C(O)C1(C(=O)O)CCC1.[Pt+2],normalized growth,"S. cerevisiae deletion strains, locus YAL040C, strain CLN3, stronger effect = lower value",0.986
same,normalized growth,"S. cerevisiae deletion strains, locus YCL061C, strain MRC1 (second series), stronger effect = lower value",1
same,normalized growth,[1],1
same,normalized growth,"S. cerevisiae deletion strains, locus YDR363W, strain ESC2, stronger effect = lower value",0.988
same,normalized growth,"S. cerevisiae deletion strains, locus YER002W, strain NOP16, stronger effect = lower value",1.02
same,normalized growth,[2],0.984
same,normalized growth,"S. cerevisiae deletion strains, locus YNL175C, strain NOP13, stronger effect = lower value",0.998
same,normalized growth,"S. cerevisiae deletion strains, locus YNL197C, strain WHI3, stronger effect = lower value",1.04
same,normalized growth,"S. cerevisiae deletion strains, locus YNL224C, strain SQS1, stronger effect = lower value",1
same,normalized growth,"S. cerevisiae deletion strains, locus YOR083W, strain WHI5 (second series), stronger effect = lower value",0.995
same,normalized growth,[3],0.998
NC1(C(=O)O)CCC1,normalized growth,"S. cerevisiae deletion strains, locus YAL013W, strain DEP1, stronger effect = lower value",0.911
same,normalized growth,"S. cerevisiae deletion strains, locus YBR021W, strain FUR4, stronger effect = lower value",0.992
same,normalized growth,"S. cerevisiae deletion strains, locus YBR229C, strain ROT2, stronger effect = lower value",1.01
same,normalized growth,"S. cerevisiae deletion strains, locus YCL029C, strain bik1, stronger effect = lower value",0.997
same,normalized growth,"S. cerevisiae deletion strains, locus YDL035C, strain GPR1, stronger effect = lower value",0.956
same,normalized growth,"S. cerevisiae deletion strains, locus YDL074C, strain BRE1, stronger effect = lower value",0.836
same,normalized growth,"S. cerevisiae deletion strains, locus YDL101C, strain DUN1, stronger effect = lower value",0.992
same,normalized growth,"S. cerevisiae deletion strains, locus YDL134C, strain PPH21, stronger effect = lower value",1.01
same,normalized growth,"S. cerevisiae deletion strains, locus YDL185W, strain tfp1, stronger effect = lower value",0.974
same,normalized growth,"S. cerevisiae deletion strains, locus YDL192W, strain arf1, stronger effect = lower value",0.974
same,normalized growth,"S. cerevisiae deletion strains, locus YDR101C, strain arx1, stronger effect = lower value",0.966
same,normalized growth,[1],1
same,normalized growth,"S. cerevisiae deletion strains, locus YDR162C, strain NBP2, stronger effect = lower value",0.99
same,normalized growth,"S. cerevisiae deletion strains, locus YDR318W, strain mcm21, stronger effect = lower value",0.963
same,normalized growth,"S. cerevisiae deletion strains, locus YDR388W, stronger effect = lower value",0.988
same,normalized growth,"S. cerevisiae deletion strains, locus YDR502C, strain sam2, stronger effect = lower value",0.936
same,normalized growth,"S. cerevisiae deletion strains, locus YEL061C, strain CIN8, stronger effect = lower value",1
same,normalized growth,"S. cerevisiae deletion strains, locus YER110C, stronger effect = lower value",0.959
same,normalized growth,"S. cerevisiae deletion strains, locus YER155C, strain BEM2, stronger effect = lower value",1.03
same,normalized growth,"S. cerevisiae deletion strains, locus YER167W, strain BCK2, stronger effect = lower value",0.952
same,normalized growth,"S. cerevisiae deletion strains, locus YGL078C, strain dbp3, stronger effect = lower value",0.996
same,normalized growth,"S. cerevisiae deletion strains, locus YGL086W, strain mad1, stronger effect = lower value",0.955
same,normalized growth,"S. cerevisiae deletion strains, locus YGL248W, strain PDE1, stronger effect = lower value",1.01
same,normalized growth,"S. cerevisiae deletion strains, locus YGR078C, strain PAC10, stronger effect = lower value",0.868
same,normalized growth,"S. cerevisiae deletion strains, locus YGR135W, strain pre9, stronger effect = lower value",0.915
same,normalized growth,"S. cerevisiae deletion strains, locus YGR229C, strain SMI1, stronger effect = lower value",0.717 (active)
same,normalized growth,"S. cerevisiae deletion strains, locus YGR252W, strain gcn5, stronger effect = lower value",0.894
same,normalized growth,"S. cerevisiae deletion strains, locus YHR030C, strain SLT2, stronger effect = lower value",0.996 and 1
same,normalized growth,"S. cerevisiae deletion strains, locus YHR079C, strain IRE1 (second series), stronger effect = lower value",0.982
same,normalized growth,"S. cerevisiae deletion strains, locus YHR079C, strain IRE1, stronger effect = lower value",1.01
same,normalized growth,"S. cerevisiae deletion strains, locus YHR094C, strain hxt1, stronger effect = lower value",0.992
same,normalized growth,"S. cerevisiae deletion strains, locus YHR129C, strain ARP1, stronger effect = lower value",0.971
same,normalized growth,"S. cerevisiae deletion strains, locus YHR200W, strain rpn10, stronger effect = lower value",0.968
same,normalized growth,"S. cerevisiae deletion strains, locus YIL066C, strain RNR3, stronger effect = lower value",0.966
same,normalized growth,"S. cerevisiae deletion strains, locus YIL073C, strain SPO22, stronger effect = lower value",0.895
same,normalized growth,"S. cerevisiae deletion strains, locus YIL125W, strain kgd1, stronger effect = lower value",0.996
same,normalized growth,"S. cerevisiae deletion strains, locus YIR030C, strain dcg1, stronger effect = lower value",0.988
same,normalized growth,"S. cerevisiae deletion strains, locus YJL095W, strain BCK1, stronger effect = lower value",0.88 and 0.998
same,normalized growth,"S. cerevisiae deletion strains, locus YJL134W, strain LCB3, stronger effect = lower value",0.997
same,normalized growth,"S. cerevisiae deletion strains, locus YJL168C, strain set2, stronger effect = lower value",0.978
same,normalized growth,"S. cerevisiae deletion strains, locus YJL187C, strain SWE1 (second series), stronger effect = lower value",0.997
same,normalized growth,"S. cerevisiae deletion strains, locus YJR043C, strain POL32, stronger effect = lower value",0.83 (active)
same,normalized growth,"S. cerevisiae deletion strains, locus YJR066W, strain TOR1, stronger effect = lower value",0.932
same,normalized growth,"S. cerevisiae deletion strains, locus YJR075W, strain HOC1, stronger effect = lower value",0.891
same,normalized growth,"S. cerevisiae deletion strains, locus YKL009W, strain mrt4, stronger effect = lower value",0.98
same,normalized growth,"S. cerevisiae deletion strains, locus YKL068W, stronger effect = lower value",0.996
same,normalized growth,"S. cerevisiae deletion strains, locus YKL085W, strain MDH1 (second series), stronger effect = lower value",1.01
same,normalized growth,"S. cerevisiae deletion strains, locus YKL085W, strain MDH1, stronger effect = lower value",1.01
same,normalized growth,"S. cerevisiae deletion strains, locus YKL190W, strain CNB1, stronger effect = lower value",0.981
same,normalized growth,"S. cerevisiae deletion strains, locus YKR001C, strain vps1, stronger effect = lower value",0.92
same,normalized growth,"S. cerevisiae deletion strains, locus YLR039C, strain RIC1, stronger effect = lower value",0.991
same,normalized growth,"S. cerevisiae deletion strains, locus YLR058C, strain SHM2, stronger effect = lower value",1.01
same,normalized growth,"S. cerevisiae deletion strains, locus YLR102C, strain apc9, stronger effect = lower value",0.986
same,normalized growth,"S. cerevisiae deletion strains, locus YLR113W, strain HOG1, stronger effect = lower value",0.996
same,normalized growth,"S. cerevisiae deletion strains, locus YLR262C, strain YPT6, stronger effect = lower value",1.1
same,normalized growth,"S. cerevisiae deletion strains, locus YLR268W, strain sec22, stronger effect = lower value",0.951
same,normalized growth,"S. cerevisiae deletion strains, locus YLR330W, strain CHS5, stronger effect = lower value",1
same,normalized growth,"S. cerevisiae deletion strains, locus YLR342W, strain FKS1 (second series), stronger effect = lower value",0.955
same,normalized growth,"S. cerevisiae deletion strains, locus YLR371W, strain rom2, stronger effect = lower value",0.995
same,normalized growth,"S. cerevisiae deletion strains, locus YLR418C, strain cdc73, stronger effect = lower value",0.732 (active)
same,normalized growth,"S. cerevisiae deletion strains, locus YML016C, strain PPZ1, stronger effect = lower value",0.994
same,normalized growth,"S. cerevisiae deletion strains, locus YML032C, strain rad52, stronger effect = lower value",0.977
same,normalized growth,"S. cerevisiae deletion strains, locus YML124C, strain tub3, stronger effect = lower value",0.994
same,normalized growth,"S. cerevisiae deletion strains, locus YMR078C, strain ctf18, stronger effect = lower value",0.988
same,normalized growth,"S. cerevisiae deletion strains, locus YMR223W, strain ubp8, stronger effect = lower value",0.935
same,normalized growth,"S. cerevisiae deletion strains, locus YMR263W, strain SAP30, stronger effect = lower value",0.929
same,normalized growth,[2],0.986
same,normalized growth,"S. cerevisiae deletion strains, locus YNL067W, strain RPL9B, stronger effect = lower value",0.952
same,normalized growth,"S. cerevisiae deletion strains, locus YNL128W, strain TEP1, stronger effect = lower value",0.986
same,normalized growth,"S. cerevisiae deletion strains, locus YNL153C, strain GIM3, stronger effect = lower value",0.883
same,normalized growth,"S. cerevisiae deletion strains, locus YNL183C, strain NPR1, stronger effect = lower value",0.916
same,normalized growth,"S. cerevisiae deletion strains, locus YNL233W, strain BNI4, stronger effect = lower value",0.92
same,normalized growth,"S. cerevisiae deletion strains, locus YNL250W, strain rad50, stronger effect = lower value",0.948
same,normalized growth,"S. cerevisiae deletion strains, locus YNL271C, strain bni1, stronger effect = lower value",0.966
same,normalized growth,"S. cerevisiae deletion strains, locus YNL298W, strain CLA4, stronger effect = lower value",0.981
same,normalized growth,"S. cerevisiae deletion strains, locus YNL307C, strain MCK1, stronger effect = lower value",0.894 (active)
same,normalized growth,"S. cerevisiae deletion strains, locus YNL322C, strain KRE1, stronger effect = lower value",0.997
same,normalized growth,"S. cerevisiae deletion strains, locus YNR052C, strain pop2, stronger effect = lower value",0.999
same,normalized growth,"S. cerevisiae deletion strains, locus YOL006C, strain TOP1, stronger effect = lower value",0.934
same,normalized growth,"S. cerevisiae deletion strains, locus YOL012C, strain htz1",1.73
same,normalized growth,"S. cerevisiae deletion strains, locus YOL147C, strain pex11, stronger effect = lower value",0.99
same,normalized growth,"S. cerevisiae deletion strains, locus YOR061W, strain CKA2, stronger effect = lower value",1
same,normalized growth,"S. cerevisiae deletion strains, locus YOR069W, strain VPS5, stronger effect = lower value",1
same,normalized growth,"S. cerevisiae deletion strains, locus YOR136W, strain idh2, stronger effect = lower value",0.973
same,normalized growth,"S. cerevisiae deletion strains, locus YOR144C, strain elg1, stronger effect = lower value",0.994
same,normalized growth,"S. cerevisiae deletion strains, locus YOR184W, strain ser1, stronger effect = lower value",0.875
same,normalized growth,"S. cerevisiae deletion strains, locus YOR231W, strain MKK1, stronger effect = lower value",0.989
same,normalized growth,"S. cerevisiae deletion strains, locus YOR316C, strain cot1, stronger effect = lower value",0.987
same,normalized growth,[3],0.876
same,normalized growth,"S. cerevisiae deletion strains, locus YPL241C, strain CIN2, stronger effect = lower value",0.998
same,normalized growth,"S. cerevisiae deletion strains, locus YPL256C, strain CLN2, stronger effect = lower value",0.995
same,normalized growth,"S. cerevisiae deletion strains, locus YPR119W, strain clb2, stronger effect = lower value",0.999
same,normalized growth,"S. cerevisiae deletion strains, locus YPR141C, strain kar3, stronger effect = lower value",0.981
same,normalized growth,"S. cerevisiae deletion strains, locus YPR163C, strain tif3, stronger effect = lower value",0.996
same,normalized growth,"S. cerevisiae deletion strains, locus YPR167C, strain met16, stronger effect = lower value",0.992
same,normalized growth,"S. cerevisiae deletion strains, strain wtn01, stronger effect = lower value",0.927
same,normalized growth,"S. cerevisiae strains, strain wild type, stronger effect = lower value",0.925
